Hits are enriched below; roughly 2% of the tested compounds scored in any of these assays.
NALP1 yeast inh – NALP1 inflammasome inhibitors in reconstituted yeast, colorimetric, S. cerevisiae, triplicate retest | S. cerevisiae NALP1/ASC/caspase-1 growth, X-gal OD620, 72 h | inhibition, % at 10 µM | 0.61% of 280,000 active | AID 2071, 2009; in the data active means inhibition mostly above about 24%, no sharp cut-off; inactive means mostly below about 32%
A3A deaminase – APOBEC3A ssDNA deaminase inhibitors, primary screen, selectivity assay for APOBEC3G inhibitor project, biochemical, FAM/TAMRA oligo cleavage fluorescence; AID 493011, 2011; inhibition, % at 20 µM; recombinant A3A, FAM/TAMRA ssDNA deamination fluorescence; 0.41% of 330,000 active;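 active means at least 40% inhibition at 20 µM here, with at most 30% in a related deaminase screen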;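 further: plate controls were A3A with DMSO for no effect and wells lacking A3A enzyme for full effect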
A3G deaminase – APOBEC3G DNA deaminase inhibitors, primary screen, biochemical, fluorescence, single-stranded DNA substrate, uHTS | DNA dC->dU-editing enzyme APOBEC-3G (Homo sapiens), Q9HC16 | recombinant A3G, ssDNA deamination FAM/TAMRA fluorescence | inhibition, % at 20 µM | 0.28% of 330,000 active;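 active means inhibition of at least 40% at 20 µM, with no more than 30% in the related APOBEC3A deaminase screen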;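 further: plate controls were DMSO wells with A3G for no effect and wells lacking A3G enzyme for full effect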
Target sequence (Q9HC16 whole entry, looked up): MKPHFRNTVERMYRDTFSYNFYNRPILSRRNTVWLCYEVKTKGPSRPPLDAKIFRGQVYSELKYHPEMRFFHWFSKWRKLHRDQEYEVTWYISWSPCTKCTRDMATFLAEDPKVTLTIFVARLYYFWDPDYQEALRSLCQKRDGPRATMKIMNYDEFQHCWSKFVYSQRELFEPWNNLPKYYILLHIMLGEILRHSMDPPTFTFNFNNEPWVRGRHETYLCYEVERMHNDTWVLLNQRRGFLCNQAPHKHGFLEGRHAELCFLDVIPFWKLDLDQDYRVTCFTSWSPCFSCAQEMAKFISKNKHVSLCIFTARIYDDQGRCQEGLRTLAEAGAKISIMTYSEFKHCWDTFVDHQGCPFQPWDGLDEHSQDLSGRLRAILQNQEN
Fh CTSL1 inh – Fasciola hepatica cathepsin L1 inhibitors, primary screen, counter-screen for PFM18AAP inhibitor project, biochemical, QFRET, fluorogenic peptide substrate. recombinant F. hepatica cathepsin L1, Z-Leu-Arg-MCA fluorescence. inhibition, % at 5.96 µM. 0.49% of 300,000 active;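 active means inhibition above the mean of all tested compounds plus 3 SD, set per screening campaign, cut at about 17% in these data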;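 further: 0% = plate median of test compound wells and 100% = 1 µM Z-Phe-Ala-diazomethylketone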
HGIII-sPLA2 inh – human group III sPLA2 inhibitors, primary screen, biochemical, QFRET, BODIPY PC-A2 liposome substrate; Group 3 secretory phospholipase A2 (Homo sapiens), Q9NZ20; QFRET BODIPY PC-A2 liposome hydrolysis, fluorescence; inhibition, % at 12.2 µM; 0.56% of 370,000 active;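 active means inhibition above mean plus 3 SD of compounds lying within the high and low control bounds, cut at about 19% in these data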;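 further: 0% = median of test compound wells and 100% = no enzyme DMSO wells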
APOBEC3A confirm – APOBEC3A deaminase inhibitors, retest, confirmation, selectivity assay for APOBEC3G inhibitor project, biochemical, single concentration, fluorescence readout; shares compounds with A3A deaminase; recombinant A3A, ssDNA deaminase UDG fluorescence assay; inhibition, % at 20 µM; 63% of 1,400 active; AID 493151, 2011;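 active means inhibition reaching a set limit, 80% of the first screen's cutoff, at 20 µM in any replicate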;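 further: plate controls were DMSO wells with A3A for no effect and wells lacking A3A enzyme for full effect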
UDG ctr A3A – E. coli UDG inhibitors, confirmation, counter-screen for APOBEC3A inhibitor project, biochemical, single concentration, fluorescence, FAM/TAMRA oligo; 1,000 tested, under 10 active; inhibition, % at 20 µM; AID 504714, 2011; shares compounds with A3A deaminase; UDG counterscreen, FAM/TAMRA uracil oligo fluorescence; call rule not given here
Numbers without * were called inactive; . = no result shown.

SMILES | NALP1 yeast inh | A3A deaminase | A3G deaminase | Fh CTSL1 inh | HGIII-sPLA2 inh | APOBEC3A confirm | UDG ctr A3A
CC(=O)c1c(C)cc(C)c(CSc2ccccn2)c1C | 14 | 59* | 15 | 4 | 5 | 58* | 1
O=C1CCC[C@H]2C[C@H](NCc3cccs3)CC[C@]23CCCN13 | . | . | . | . | 2 | . | .
COc1ccc(NS(=O)(=O)c2ccc3c(c2)[C@H]2C=CC[C@H]2[C@@H](c2ccc(C(=O)O)cc2)N3)cc1 | 4 | 49* | 28 | 7 | -4 | 29* | 1
CC(=O)Nc1nc2c(ccc3ccccc32)s1 | 1 | 49* | 9 | 2 | 8 | 13 | .
COc1ccc2[nH]c(=O)c(CN(C(C)=O)c3cccc(C)c3)cc2c1 | 6 | -3 | -5 | -2 | 10 | . | .
Cc1ccc(-c2cc(C(=O)NN=Cc3cccc(Oc4ccccc4)c3)[nH]n2)cc1C | . | . | . | . | -12 | . | .
CCN1C(=NCc2cc(OC)c(OC)c(OC)c2)N[C@@H](c2ccccc2)[C@H](C(=O)OC)[C@H]1C | 1 | 75* | 29 | -4 | . | 47* | .
CCOC(=O)CC[C@@]1(C(=O)OCC)C[C@@H](CC(=O)N2CCOCC2)C(=O)N2CCCC=C21 | . | . | . | . | -2 | . | .
CC(C)(C)N(NC(=O)Nc1ccc(Cl)c(Cl)c1)C(=O)c1ccccc1 | 4 | 40* | 1 | 12 | -10 | 3 | .
C=CCN1[C@@H](C)COc2cc(F)ccc2S1(=O)=O | . | . | . | . | 5 | . | .
CCCC(=O)N1CCC[C@]2(CC[C@@H](CCC(=O)N(CC)CC)O2)C1 | . | . | . | . | 7 | . | .
CCN1CCN(S(=O)(=O)c2ccc(Cl)c(C(=O)N(CC)CC(=O)Nc3ccc(OC)cc3)c2)CC1 | 9 | 54* | 17 | -2 | 7 | 71* | -1
O=C(CSc1ccc(-c2ccncc2)nn1)N1CCCCC1 | -6 | 102* | -2 | -1 | 6 | 4 | 6
CC1=C(C(=O)OCc2ccc([N+](=O)[O-])cc2)N2C(=O)C(NC(=O)Cc3ccccc3)C2SC1 (centres undefined) | 14 | 50* | -2 | -6 | -3 | 40* | -3
COc1ccc2c(c1)c(=O)oc1cc(OCC(=O)N3CCC(C)CC3)ccc12 | 38 | 54* | 28 | 1 | . | 49* | -1
Cc1ccc(C)c(NC(=O)C2CC(O)CN2C(=O)Oc2ccccc2)c1 (centres undefined) | 1 | 54* | 6 | -1 | 5 | 41* | -3
O=C(CN(C(=O)C1COc2ccccc2O1)c1ccccc1)NCC1CCCO1 (centres undefined) | -6 | -3 | -6 | 0 | 7 | . | .
C[C@H]1CCCN1c1cccc2c1S(=O)(=O)N(C1CC1)CCCO2 | . | . | . | . | 0 | . | .
N#C/C(=C/c1cccn1-c1cccc(C(=O)O)c1)c1ccc(Cl)cc1 | -13 | 70* | 20 | 1 | -18 | 65* | .
CC(CCN1CCC(C(O)(c2ccccc2)c2ccccc2)CC1)Oc1ccc(OC(F)(F)F)cc1 (centres undefined) | . | . | . | . | -19 | . | .
Cc1ccn2c(=O)nc(SCC(=O)N3CCC(Cc4ccccc4)CC3)nc2c1 | . | 2 | 1 | -2 | 4 | . | .
CC(C)C1COC(c2cccn2Cc2ccccc2Cl)=N1 (centres undefined) | 38 | -1 | -3 | -2 | 3 | . | .
O=C(c1ccc(S(=O)(=O)N2CCCCC2)cc1)N1CCN=C1SCc1cccnc1 | -1 | 50* | -1 | -3 | 2 | 7 | 5
CCN1CCN(c2ccccc2NC(=O)c2ccc(-n3cccn3)cc2)CC1 | . | 46* | 9 | . | 1 | 28 | .
Cc1ccc(OCC(=O)O/N=C(\N)Cc2ccc(Cl)cc2)cc1 | 1 | -1 | -3 | -17 | -9 | . | .
Cc1c(NC(=O)C2CCCN(S(=O)(=O)c3ccc(Br)s3)C2)c(=O)n(-c2ccccc2)n1C (centres undefined) | . | . | . | . | 0 | . | .
